Bioassay records (PubChem)
POLK inh: blocks human DNA polymerase kappa activity. purified Pol kappa, fluorescent DNA synthesis assay, 10 min. Potency, µM (doses to about 107 µM), for the others: at the top dose activity, negative = inhibition, usual class: inhibitors. hit rate 0.53% among 400,000. AID 588579; also: % is scaled to controls: 0 for no effect and ±100 for the full control effect
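First, compounds were pin-transferred onto 10 nM Pol kappa. After 15 min at room temperature, substrate was added to 50 nM final. Fluorescence was then measured kinetically at 0 and 10 min.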
Pol eta inh: DNA polymerase eta (human) inhibition; Q9Y253; recombinant Pol eta, fluorescent DNA replication assay; Potency, µM (top dose mostly 114 µM), for the others: at the top dose activity change, negative = inhibition, actives largely listed as inhibitors; hit rate 1.2% among 390,000; AID 588591; also: % is scaled to controls: 0 for no effect and ±100 for the full control effect
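Fluorescent replication assay: 50 nM final substrate added after a 15 min room-temperature compound preincubation with 10 nM enzyme. Signal taken at 0 min and again at 10 min.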
Pol beta inh: inhibitors of human DNA polymerase beta; hit rate 1.3% among 340,000; Potency, µM (doses to about 114 µM), without a hit: at the highest dose activity change, negative = inhibition, actives largely listed as inhibitors; Pol beta primer extension/strand displacement, fluorescence kinetic; P06746; also: % is scaled to controls: 0 for no effect and ±100 for the full control effect
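Homogeneous kinetic assay of primer extension and strand displacement by 10 nM Pol beta, preincubated 15 min at room temperature with compound before 50 nM substrate (final) was added. Read at 0 and 10 min; four-parameter Hill fit.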
Pol iota inh: DNA polymerase iota (human) inhibition; Pol iota fluorescent replication assay, 10 min; Potency, µM (top dose mostly 115 µM), for inactives: at the highest dose activity, negative = inhibition, most hits filed as inhibitors; hit rate 1% among 390,000; AID 588590
Target sequence (Q9UNA4 whole entry, looked up): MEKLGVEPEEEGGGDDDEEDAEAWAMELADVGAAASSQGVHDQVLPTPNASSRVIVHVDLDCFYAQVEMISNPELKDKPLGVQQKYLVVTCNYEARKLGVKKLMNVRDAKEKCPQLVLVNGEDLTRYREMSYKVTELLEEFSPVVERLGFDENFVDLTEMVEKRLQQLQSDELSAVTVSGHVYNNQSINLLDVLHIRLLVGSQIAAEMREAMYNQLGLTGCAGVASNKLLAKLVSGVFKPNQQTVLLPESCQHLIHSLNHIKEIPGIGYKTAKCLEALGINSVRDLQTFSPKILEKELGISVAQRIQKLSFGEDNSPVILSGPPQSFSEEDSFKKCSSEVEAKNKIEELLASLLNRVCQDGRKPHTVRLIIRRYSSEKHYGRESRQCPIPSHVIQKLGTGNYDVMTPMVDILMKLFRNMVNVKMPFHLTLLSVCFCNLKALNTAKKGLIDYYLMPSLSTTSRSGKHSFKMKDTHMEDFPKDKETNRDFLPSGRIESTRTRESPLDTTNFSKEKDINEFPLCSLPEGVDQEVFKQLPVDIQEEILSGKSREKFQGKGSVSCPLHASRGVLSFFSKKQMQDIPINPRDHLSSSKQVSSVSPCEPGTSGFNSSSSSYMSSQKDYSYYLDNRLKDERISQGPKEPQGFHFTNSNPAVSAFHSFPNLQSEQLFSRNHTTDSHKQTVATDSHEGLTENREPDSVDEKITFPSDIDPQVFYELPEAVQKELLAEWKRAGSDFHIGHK
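Pol iota at 10 nM preincubated 15 min with compounds at room temperature; reaction started with fluorescent substrate, 50 nM final. Fluorescence read kinetically at 0 and 10 min; buffer-only wells as negative control.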
APEX1 inh: blocks human APE1 abasic DNA cleavage | recombinant APE1, TAMRA/BHQ-2 abasic DNA cleavage fluorescence | Potency, µM (series often up to 65.8 µM), for inactives: at the top dose activity change, negative = inhibition, hits mostly inhibitors | hit rate 0.35% among 350,000;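 also: plate controls were vehicle for no effect and reference inhibitor for full effect; nearly all actives have a fitted effect of over 55% in size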
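Compound pre-exposure to 0.75 nM APE1, 15 min at ambient temperature. Reaction initiated with 50 nM TAMRA/BHQ-2 THF substrate, read immediately in kinetic mode, 525 nm excitation, 598 nm emission.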
GLS inh: blocks human kidney-isoform glutaminase activity. O94925. GLS enzymatic activity, qHTS titration. Potency, µM (highest dose often 45.5 µM), for inactives: at the highest dose activity change, negative = inhibition, most hits filed as inhibitors. hit rate 0.21% among 410,000; also: % is scaled to controls: 0 for no effect and ±100 for the full control effect
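Glutamate formation by hKGA was monitored fluorometrically using coupled glutamate oxidase, HRP and Amplex Red. Substrate was added as 1 mM L-glutamine solution; incubation was 30 min at RT after an initial read.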
* hit, by the source's call; u = inconclusive; x = no result given; ! = repeats disagree; [ ] = dose if it differs, or a comment. Most compounds without a hit are left out; they make up all but 2.4% or so of the library. Calls follow the shape of the dose curve; as a rule, active = well fitted curve in the direction sought with a large enough effect; inconclusive = small, poorly fitted or top-dose-only effect, or another doubt; inactive = no such curve, though single readings can be large; an effect the other way counts as inactive or inconclusive. Potency is read from the fitted curve at half-maximal effect.

SMILES | POLK inh | Pol eta inh | Pol beta inh | Pol iota inh | APEX1 inh | GLS inh
COc1ccc(CN(C)CC(=O)Nc2sc3c(c2C#N)CCC3)c(OC)c1 | -13.2% | -25.7% | 20µM* | 32.1% | -8.1% | -2.9%
Fc1ccc(NC(=S)N2CCN(c3ccccn3)CC2)cc1Cl | -7.5% | -9.8% | x | 15.8% | x | 15.6%
CCC(=O)Nc1cccc(C(=O)/C=C/c2cc(Br)ccc2OC)c1 | -8.3% | u | 2.9% | 56.2µM* | -3.7% | 7.2%
Cc1sc(NC(=O)C2c3ccccc3Oc3ccccc32)c(C(=O)OC(C)C)c1C | -19.7% | -18.9% | -1.0% | -2.4% | x | -1.3%
Cc1ccc(S(=O)(=O)N2CCCCC2C(=O)NCc2ccco2)cc1 (stereo unspecified) | -29.8% | u | 8.2% | 89.1µM* | -1.2% | 3.8%
O=C(OCc1cc(=O)n2nc(-c3cccs3)sc2n1)c1cccc(F)c1 | -2.7% | u | 17.8µM* | u | x | -4.8%
Cc1ccc(C(=O)COC(=O)CNC(=O)CNC(=O)c2ccc(C)cc2)cc1 | -14.4% | -10.4% | 6.4% | 37.3% | 7.4% | 4.9%
Cc1c(NC(=O)c2ccc(N3CCCC3)c([N+](=O)[O-])c2)cccc1-c1nc2ccccc2s1 | 1.5% | 6.7% | 2.1% | 79.4µM* | 3.5% | 5.0%
O=C(C1Cc2ccccc2CN1S(=O)(=O)c1ccc(F)cc1)N1CCOCC1 (stereo unspecified) | -3.4% | -1.7% | 10.3% | 20.9% | -2.7% | -1.4%
Cc1ccc(NC(=O)CN(C)C(=O)CCC(=O)c2cccs2)cc1 | -5.9% | u | 17.8µM* | u | -6.0% | -3.2%
O=C(Nc1ccc(S(=O)(=O)N2CCOCC2)cc1)c1nn(-c2ccc(F)cc2)ccc1=O | 15.6% | -11.7% | 5.9% | 43.0% | 5.4% | 0.1%
COc1ccccc1OCC(=O)Nc1nnc(-c2ccco2)s1 | -7.0% | u | 35.5µM* | u | 1.5% | 8.6%
NC(CSC(c1ccccc1)(c1ccccc1)c1ccc2c(c1)OCO2)C(=O)O (stereo unspecified) | x | 35.5µM* | x | x | x | -1.7%
Cc1cc(C(=O)O)ccc1-n1c(C)cc(C=C2C(=O)c3ccccc3C2=O)c1C | -19.1% | u | -18.2% | u | u | 0.0%
CC(=O)Nc1ccc(NC(=O)c2ccc3c(c2)NC(=O)c2ccccc2S3)cc1 | 4.7% | -23.3% | 7.7% | -12.3% | x | -5.6%
Cc1nonc1NC(=O)CSc1nnc(-c2ccoc2C)n1C | 5.0% | 8.1% | -18.0% | 14.9% | u | -3.7%
N#Cc1cccc(NC(=O)N2CC[C@@]3(CCCN(C(=O)c4csnn4)C3)C2)c1 | 0.0%[60.1 µM] | x | x | x | 2.7% | x
Cc1nnc(SCC(=O)NC(=O)NCc2ccco2)s1 | -7.5% | -0.7% | -12.1% | -4.4% | -1.0% | -0.9%
O=C(NCc1ccccn1)C1CCC(CNS(=O)(=O)c2cccc3nsnc23)CC1 (stereo unspecified) | -2.2% | 2.9% | 19.2% | 5.1% | 7.1% | 1.9%
NC(=O)N(CCC(=O)O)c1ccccc1 | -4.3% | u | 20µM* | -10.7% | 19.8% | 3.9%
COc1ccccc1NC(=O)c1sc2nc(C)c(C(=O)Nc3ccc(C)cc3C)c(-c3ccc(Br)cc3)c2c1N | -1.2% | -2.8% | 13.2% | 2.7% | x | 14.9%
CCCOc1ccc(C(=O)N/N=C/c2ccc(-c3ccc(S(=O)(=O)Nc4ncccn4)cc3)o2)cc1 | 50.1µM* | 20µM* | -10.6% | u | 9.9% | -30.6%
C=CC[C@@H](CC(=O)NCCO)C(=O)N[C@@H](C)COC(=O)[C@H](CC=C)CC(=O)OC(C)(C)C | 2.8% | -9.3% | x | 29.2% | -10.8% | -3.9%
Cc1cccc2c1-c1sc(C(=O)Nc3ccccc3C(N)=O)cc1CO2 | 5.9% | -4.7% | 20.3% | 79.4µM* | x | -14.2%
CCOC(=O)c1cc2n(n1)C(C(F)(F)C(F)(F)F)CC(C)N2 (stereo unspecified) | -16.6% | -8.3% | 5.6% | 11.4% | -0.9% | 17.3%
